Drawing on PubChem BioAssay, this text covers composite z-score and z-score for eight compounds.

The test system of experiment [1] is Wnt5a (protein binding on small-molecule microarray). As to the kind of experiment: small molecules binding Wnt5a protein – biophysical, small-molecule microarray, 635/667 nm fluorescence, primary screen (AID 1142).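 Note: fluorescence read at 667 nm with signal to noise per printed feature.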 The following applies: 635 nm fluorescence, higher = more signal.
Experiment [2] in a line: ATP-based viability of Huh7 replicon cells – cell-based, CellTiter-Glo luminescence, basal, 48 h, cytotoxicity control for HCV replication inhibitor project, primary screen (AID 1143).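 Note: Huh7 hepatoma cells carrying a hepatitis C replication reporter with no stimulus; test concentration not given here.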 As to conditions: higher = more signal, called active from +8 up or from −8 down.
The nature of experiment [3]: basal CRE-LacZ reporter activity in PC12 – cell-based, unstimulated, primary screen (AID 1145). As to conditions: no forskolin, luminescence, 4.5 h, higher = more signal, called active from +8 up or from −8 down.
Experiment [4] in a line: forskolin-driven CRE-LacZ activity in PC12 – cell-based, CRE-LacZ reporter, forskolin-stimulated, primary screen (AID 1146).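 Note: PC12 cells with 6xCRE LacZ reporter stimulated by forskolin 10 µM; beta-galactosidase reporter signal reflecting CREB driven transcription.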 As to conditions: luminescence, 4.5 h, higher = more signal, called active from +8 up or from −8 down.
Experiment [5] has as its target Streptavidin (Streptomyces avidinii) (UniProt P22629). The experiment in a line: compounds binding control protein streptavidin – biophysical, small-molecule microarray, 635/667 nm fluorescence, artefact control for SMM compound annotation, primary screen (AID 1147).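 Note: signal reflects streptavidin binding to arrayed compounds as a control protein.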 As to conditions: higher = more signal.
Experiment [6] is described as follows: probe aInhba binding on compound microarray – biochemical, small-molecule microarray, 635/667 nm fluorescence, primary screen (AID 1148).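 Note: score merges 667nm spot fluorescence with signal-to-noise for antibody binding to printed compounds.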 As to conditions: higher = more signal.
In experiment [7] the target is Torsin-1A (Homo sapiens) (UniProt O14656). As to the kind of experiment: TOR1A wild-type binding on microarray – cell lysate, small-molecule microarray, lysate, 635/667 nm, primary screen (AID 1149). As to conditions: COS7 hTOR1A-WT lysate, 635 nm fluorescence, higher = more signal.
Torsin-1A (Homo sapiens), sequence (O14656 whole entry, looked up): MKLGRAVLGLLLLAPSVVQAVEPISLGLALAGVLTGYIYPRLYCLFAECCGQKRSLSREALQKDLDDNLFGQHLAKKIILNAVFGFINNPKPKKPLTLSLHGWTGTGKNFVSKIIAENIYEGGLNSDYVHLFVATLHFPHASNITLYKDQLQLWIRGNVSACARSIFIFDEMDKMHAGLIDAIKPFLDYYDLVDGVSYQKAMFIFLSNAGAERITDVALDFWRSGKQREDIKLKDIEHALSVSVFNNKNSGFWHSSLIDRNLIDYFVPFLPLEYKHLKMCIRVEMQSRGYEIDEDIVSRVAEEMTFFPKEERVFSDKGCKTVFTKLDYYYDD
Experiment [8] has the same target. As to the kind of experiment: torsin A mutant lysate binding on microarrays – cell lysate, small-molecule microarray, COS7 lysate, 635/667 nm fluorescence, primary screen (AID 1150).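 Note: score pools 667 nm emission and signal to noise measuring lysate protein binding.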 The following applies: COS7 hTOR1A mutant lysate, 635 nm fluorescence, higher = more signal.
The test system of experiment [9] is Sonic hedgehog protein (Shh). As to the kind of experiment: Sonic hedgehog microarray binding compounds – biochemical, small-molecule microarray, 635/667 nm fluorescence, primary screen (AID 1151).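 Note: Shh protein binding to compounds spotted on small-molecule microarray slides; score combines spot fluorescence intensity with signal-to-noise across triplicate slides.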 The following applies: 635 nm fluorescence, higher = more signal.
Experiment [10] can be described thus: optical density shifts of acrAB sulA E. coli – strain DRC41, OD650, 48 h, E. coli filamentation inducer project, primary screen (AID 1152).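 Note: E. coli MC1000 strain DRC41 lacking acrAB efflux pump and sulA.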 The following applies: higher = more signal, called active from +8 up or from −8 down.
Experiment [11] is described as follows: probe aLefty1 binding on compound microarray – biochemical, small-molecule microarray, 635/667 nm fluorescence, primary screen (AID 1153).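 Note: score merges spot fluorescence with signal-to-noise ratio from the scanned slide images.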 As to conditions: higher = more signal.
A short description of experiment [12]: plasmodial surface anion channel blockers, osmotic lysis – cell-based, P. falciparum Indochina, OD700, 1 h, primary screen (AID 1154). As to conditions: P. falciparum Indochina infected RBC osmotic lysis, higher = more signal, called active from +8 up or from −8 down.
Experiment [13] in a line: plasmodial surface anion channel blockers, osmotic lysis – cell-based, P. falciparum Indochina, OD700, 2 h, primary screen (AID 1155).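 Note: lysis reports solute entry through the parasite surface anion channel PSAC.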 As to conditions: P. falciparum Indochina infected erythrocytes, higher = more signal, called active from +8 up or from −8 down.
Experiment [14] can be described thus: changes in parasitized red cell lysis, either direction – P. falciparum Indochina, OD700, 3 h, PSAC antagonist project, primary screen (AID 1156). As to conditions: P. falciparum-infected erythrocytes, osmotic lysis, higher = more signal, called active from +8 up or from −8 down.
A short description of experiment [15]: plasmodial surface anion channel blockers, osmotic lysis – cell-based, P. falciparum Indochina, OD700, 18 h, primary screen (AID 1157). As to conditions: P. falciparum Indochina infected erythrocytes, osmotic lysis OD700, 18 h; higher = more signal, called active from +8 up or from −8 down.
A short description of experiment [16]: S6 kinase pathway phospho-S6 level changes – cell-based, A549, cytoblot, luminescence, serum-stimulated, primary screen (AID 1158).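 Note: serum-stimulated A549 lung adenocarcinoma cells; signal is phosphorylated S6 detected by cytoblot immunostaining with HRP secondary.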 As to conditions: 5 h, higher = more signal.
The target of experiment [17] is NADPH oxidase 2 (Homo sapiens) (UniProt P04839). The experiment in a line: compounds shifting NOX2 Amplex Red fluorescence – cell-based, HEK293-NOX2, PMA-stimulated, NOX inhibitor project, primary screen (AID 1159). Note: test concentration not given here. As to conditions: 45 min, higher = more signal, called active from +8 up or from −8 down.
NADPH oxidase 2 (Homo sapiens), sequence (P04839 whole entry, looked up): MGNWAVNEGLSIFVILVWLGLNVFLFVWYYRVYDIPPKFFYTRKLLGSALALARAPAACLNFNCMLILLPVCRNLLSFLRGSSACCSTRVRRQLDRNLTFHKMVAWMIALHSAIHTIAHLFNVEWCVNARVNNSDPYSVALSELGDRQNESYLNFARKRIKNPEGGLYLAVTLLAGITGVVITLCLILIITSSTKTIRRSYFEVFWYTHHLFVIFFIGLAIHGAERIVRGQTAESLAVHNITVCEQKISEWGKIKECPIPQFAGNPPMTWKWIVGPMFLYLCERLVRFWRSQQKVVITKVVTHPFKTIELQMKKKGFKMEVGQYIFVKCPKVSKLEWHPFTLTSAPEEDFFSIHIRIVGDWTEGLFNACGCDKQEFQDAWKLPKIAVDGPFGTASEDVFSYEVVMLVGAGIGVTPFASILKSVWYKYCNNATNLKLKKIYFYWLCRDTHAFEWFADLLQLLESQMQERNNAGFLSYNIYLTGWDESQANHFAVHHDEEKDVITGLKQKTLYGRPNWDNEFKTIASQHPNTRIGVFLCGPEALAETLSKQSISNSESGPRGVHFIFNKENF
Experiment [18] concerns the target NADPH oxidase 4 (Homo sapiens) (UniProt Q9NPH5). The experiment in a line: compounds shifting NOX4 Amplex Red fluorescence – cell-based, HEK293-NOX4, tetracycline-induced, NOX inhibitor project, primary screen (AID 1160). As to conditions: HEK293-NOX4, Amplex Red H2O2 fluorescence, 45 min; higher = more signal, called active from +8 up or from −8 down.
Experiment [19] deals with NADPH oxidase 5 (Homo sapiens) (UniProt Q96PH1). The experiment in a line: compounds shifting NOX5 Amplex Red fluorescence – cell-based, HEK293-NOX5, NOX inhibitor project, primary screen (AID 1161). The following applies: HEK293-NOX5, ionomycin, 45 min, higher = more signal.
NADPH oxidase 5 (Homo sapiens), sequence (Q96PH1 whole entry, looked up): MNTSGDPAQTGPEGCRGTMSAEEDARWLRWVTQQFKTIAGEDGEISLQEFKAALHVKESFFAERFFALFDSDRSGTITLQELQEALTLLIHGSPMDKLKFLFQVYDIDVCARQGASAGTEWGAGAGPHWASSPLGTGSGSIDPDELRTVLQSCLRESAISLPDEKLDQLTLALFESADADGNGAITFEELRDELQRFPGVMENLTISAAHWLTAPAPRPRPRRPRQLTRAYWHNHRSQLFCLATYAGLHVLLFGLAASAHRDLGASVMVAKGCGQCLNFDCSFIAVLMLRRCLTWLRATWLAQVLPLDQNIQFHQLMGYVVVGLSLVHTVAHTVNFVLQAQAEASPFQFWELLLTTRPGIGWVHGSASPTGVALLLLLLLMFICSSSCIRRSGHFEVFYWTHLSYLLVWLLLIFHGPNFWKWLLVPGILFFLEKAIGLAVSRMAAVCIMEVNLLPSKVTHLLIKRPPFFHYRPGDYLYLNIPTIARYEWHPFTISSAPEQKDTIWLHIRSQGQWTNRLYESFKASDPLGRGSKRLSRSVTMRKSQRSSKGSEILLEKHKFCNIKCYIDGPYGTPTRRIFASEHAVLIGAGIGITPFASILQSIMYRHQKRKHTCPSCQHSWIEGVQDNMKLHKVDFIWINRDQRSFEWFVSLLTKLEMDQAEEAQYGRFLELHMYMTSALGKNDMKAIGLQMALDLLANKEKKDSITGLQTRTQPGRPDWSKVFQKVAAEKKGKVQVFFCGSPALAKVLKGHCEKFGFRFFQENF

Active and inactive are the calls of the source.

Streptavidin (Streptomyces avidinii), sequence (P22629 whole entry, looked up): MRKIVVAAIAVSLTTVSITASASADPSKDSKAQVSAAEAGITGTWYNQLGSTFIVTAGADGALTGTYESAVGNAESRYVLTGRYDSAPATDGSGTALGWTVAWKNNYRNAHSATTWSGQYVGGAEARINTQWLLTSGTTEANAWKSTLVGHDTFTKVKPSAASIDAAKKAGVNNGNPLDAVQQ
NADPH oxidase 4 (Homo sapiens), sequence (Q9NPH5 whole entry, looked up): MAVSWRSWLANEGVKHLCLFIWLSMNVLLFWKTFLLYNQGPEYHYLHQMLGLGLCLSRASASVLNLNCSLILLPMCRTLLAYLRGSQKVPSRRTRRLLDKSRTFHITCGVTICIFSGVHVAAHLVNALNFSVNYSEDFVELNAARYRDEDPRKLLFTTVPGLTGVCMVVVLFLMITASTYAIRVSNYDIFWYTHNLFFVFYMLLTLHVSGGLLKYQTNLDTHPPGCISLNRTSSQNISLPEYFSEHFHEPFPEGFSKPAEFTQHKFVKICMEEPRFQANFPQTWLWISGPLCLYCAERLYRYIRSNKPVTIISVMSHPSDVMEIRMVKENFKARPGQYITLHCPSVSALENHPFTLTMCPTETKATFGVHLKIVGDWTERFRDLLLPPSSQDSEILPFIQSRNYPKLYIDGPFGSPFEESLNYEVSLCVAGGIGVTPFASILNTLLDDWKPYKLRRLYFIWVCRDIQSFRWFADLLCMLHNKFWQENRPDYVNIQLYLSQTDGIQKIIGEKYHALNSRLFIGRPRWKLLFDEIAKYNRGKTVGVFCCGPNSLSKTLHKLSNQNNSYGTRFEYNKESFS

For the compound `CO[C@H]1COC(=O)[C@H](C)NC(=O)CC=C[C@@H](C)[C@H](NS(=O)(=O)c2ccc(C)cc2)COC(=O)CC=C[C@@H]1C`, the composite z-score in experiment [1] is -0.0879; in [5], -0.052; in experiment [6], -0.123; with Torsin-1A (Homo sapiens) [7], 0.961; in the experiment with Torsin-1A (Homo sapiens) [8], 0.0627; in experiment [9], 1.38. In [11], this compound had a composite z-score of -0.232. In addition, the z-score in [2] was -0.831 (inactive); in [3] it was 0.429 (inactive); in [4], -1.27 (inactive); in experiment [10], -0.154 (inactive); in [12], 0.868 (inactive); in [13] it was 0.41 (inactive). The z-score in experiment [14] was 0.229 (inactive); in [15], 0.33 (inactive); in experiment [16] it was 0.356; in experiment [17] it was 0.734 (inactive); in [18], 0.631 (inactive); in experiment [19] it was 0.971.

For `C[C@H]1NC(=O)[C@@H](C)NC(=O)[C@@]23C(=O)N[C@@H](Cc4ccccc4)C2[C@H](C)[C@@]2(C)O[C@H]2C3/C=C/C/C=C\CNC1=O` (some centres not stated), the composite z-score in experiment [1] was 0.0845; in [5], -0.594; in [6], -0.128; in the experiment with Torsin-1A (Homo sapiens) [7], 0.153; with Torsin-1A (Homo sapiens) [8] it was -0.354; in experiment [9], 0.651. In [11], this compound gave a composite z-score of -0.245. Moreover, the z-score in experiment [2] is -0.333 (inactive); in experiment [3], 3.4 (inactive); in experiment [4] it was -1.32 (inactive); in [10], 2.35 (inactive); in [12] it was 1.27 (inactive); in [13], 0.279 (inactive). The z-score in experiment [14] is 0.234 (inactive); in experiment [15], 0.157 (inactive); in [16] it was 0.52; in [17], 0.248 (inactive); in [18], -0.848 (inactive); in experiment [19] it was 0.442.

`C=C(COC)/C(=C/C[C@H](OC(C)=O)c1ccc(OCCO)cc1)c1cnc2ccccc2c1`: the composite z-score was 0.248 in experiment [1]; 0.864 in experiment [5]; 0.0082 in experiment [6]; 0.654 with Torsin-1A (Homo sapiens) [7]; -0.0171 in the experiment with Torsin-1A (Homo sapiens) [8]; 1.99 in [9]. This compound also registered a composite z-score in [11] of 0.199. Moreover, the z-score in [2] was -0.843 (inactive); in experiment [3], 7.3 (inactive); in experiment [4], -0.862 (inactive); in experiment [10], 1.25 (inactive); in [12] it was 13.5 (active); in [13], -0.0743 (inactive). For the same compound, the z-score is 1.05 (inactive) in experiment [14]; -0.947 (inactive) in [15]; -0.117 in experiment [16]; 1.32 (inactive) in experiment [17]; 0.767 (inactive) in experiment [18]; -0.593 in [19].

On to `C=CCN1C(=O)[C@]2(O[C@H](CCn3cc(CCO)nn3)[C@@H]([Si](C)(C)c3ccc(OC)cc3)[C@@H]2C)c2cc(NC(=O)c3ccc(OC)cc3)ccc21`, for which the composite z-score in [1] was 0.46; in experiment [5], 0.132; in [6], -0.0598; in the experiment with Torsin-1A (Homo sapiens) [7], 1.06; with Torsin-1A (Homo sapiens) [8] it was 0.66; in experiment [9], 1.61. Moreover, in experiment [11], the composite z-score amounted to 0.13. The z-score in experiment [2] is -4.16 (inactive); in [3], 7.29 (inactive); in experiment [4] it was -1.63 (inactive); in experiment [10], 1.24 (inactive); in experiment [12] it was 11.3 (active); in experiment [13], -0.0473 (inactive). Further, the z-score was 0.715 (inactive) in [14]; -1.36 (inactive) in experiment [15]; 0.173 in experiment [16]; 0.891 (inactive) in experiment [17]; 1.28 (inactive) in experiment [18]; 0.385 in experiment [19].

For the compound `COCCCNC(=O)[C@@]1(Sc2ccc(C)cc2)CC(=O)N(Cc2cc(C(F)(F)F)cc(C(F)(F)F)c2)[C@@H]1c1ccc(CO)cc1I`, the composite z-score is -0.265 in [1]; -0.713 in experiment [5]; -0.123 in experiment [6]; -0.083 with Torsin-1A (Homo sapiens) [7]; -0.693 with Torsin-1A (Homo sapiens) [8]; -0.612 in [9]. Besides, the composite z-score in experiment [11] was determined as 0.162. In addition, the z-score in [2] is -1.47 (inactive); in experiment [3] it was 1.01 (inactive); in [4], 0.264 (inactive); in experiment [10], 1.57 (inactive); in [12], 2.3 (inactive); in experiment [13], 1.08 (inactive). Moreover, the z-score in experiment [14] was -0.34 (inactive); in [15], 0.278 (inactive); in experiment [16], 0.411; in experiment [17] it was 2.35 (inactive); in experiment [18], -0.978 (inactive); in experiment [19], 1.75.

In the case of `CC/C=C/C(=O)N(C[C@@H]1CCCO1)[C@@H]1CC(C(=O)NCCO)=C[C@H](Oc2c(I)cc(CO)cc2OC)[C@H]1O`, the composite z-score was -0.0308 in experiment [1]; -0.0512 in experiment [5]; -0.128 in [6]; 0.553 with Torsin-1A (Homo sapiens) [7]; 0.267 in the experiment with Torsin-1A (Homo sapiens) [8]; 0.239 in experiment [9]. The compound also yielded a composite z-score in experiment [11] of 0.135. In addition, the z-score in experiment [2] is -1.97 (inactive); in experiment [3], 0.858 (inactive); in experiment [4] it was -2.41 (inactive); in experiment [10] it was 1.24 (inactive); in experiment [12] it was 1.05 (inactive); in [13], -0.433 (inactive). For the same compound, the z-score was 1.31 (inactive) in [14]; -1.48 (inactive) in [15]; 1.98 in experiment [16]; -0.425 (inactive) in [17]; 1.5 (inactive) in [18]; 1.2 in experiment [19].

Turning to `CCOC(=O)C[C@H]1[C@H](OC(=O)c2cc3ccccc3oc2=O)[C@@H](NC(=O)c2ccc3ccccc3c2)c2cc(OCCCO)ccc2N1C(=O)c1ccc2ccccc2n1`, the composite z-score in experiment [1] was determined as 0.338; in experiment [5], 0.895; in experiment [6] it was 0.0497; in the experiment with Torsin-1A (Homo sapiens) [7] it was 0.419; with Torsin-1A (Homo sapiens) [8], 0.268; in experiment [9], 0.43. The compound also came in with a composite z-score in experiment [11] of 0.19. The z-score in [2] was -0.574 (inactive); in experiment [3], 9.89 (active); in [4] it was -2.03 (inactive); in experiment [10], 2.1 (inactive); in experiment [12], 11.1 (active); in [13], 1.42 (inactive). Further, the z-score is 0.865 (inactive) in experiment [14]; 0.868 (inactive) in experiment [15]; 0.63 in [16]; 0.985 (inactive) in experiment [17]; 0.873 (inactive) in [18]; 2.17 in experiment [19].

On to `Cc1ccc(N2C(=O)c3ccccc3[C@@H](C(=O)NCc3ccccc3)[C@@H]2c2ccc(CO)cc2)nc1`, for which the composite z-score in experiment [1] was 0.0687; in experiment [5] it was -0.524; in [6], 0.0028; with Torsin-1A (Homo sapiens) [7] it was 0.628; in the experiment with Torsin-1A (Homo sapiens) [8] it was 0.276; in [9] it was 0.311. In [11], the composite z-score worked out at 0.26. Also, the z-score in experiment [2] was -1.54 (inactive); in experiment [3], -0.0888 (inactive); in experiment [4], -1.02 (inactive); in experiment [10] it was 1.85 (inactive); in experiment [12], 2.1 (inactive); in [13], -0.349 (inactive). Also, the z-score is -0.199 (inactive) in experiment [14]; -0.509 (inactive) in experiment [15]; -1.72 in [16]; -0.109 (inactive) in [17]; 1.03 (inactive) in experiment [18]; 0.298 in experiment [19].
